High-throughput results deposited in PubChem by National Center for Advancing Translational Sciences (NCATS).
In the library only some 12% were active in any assay of this set; here they are far more common.
Shiga inhibitor – Shiga toxin inhibition; Vero cells, Shiga toxin protein synthesis inhibition reporter; inhibition, % at 38.7 µM; 290,000 compounds, 9.2% hits; in the data active means inhibition mostly above about 28%, no sharp cut-off; inactive means mostly below about 43%; further: 0% is about no effect
Lassa entry inh – Lassa virus entry inhibition; Lassa virus pseudotype entry inhibition, cell reporter; AID 540256; Potency, µM (top dose mostly 37.9 µM), for the others: at the top dose activity change, negative = inhibition, hits mostly inhibitors; 300,000 compounds, 1.2% hits; calls by dose curve; tested in HEK293 cells; further: potency means the concentration at half of the fitted maximal effect; on the % scale 0 is the no-effect control and ±100 the full control effect; nearly all actives have a fitted effect of over 50% in size
Marburg entry inh – Marburg virus entry inhibition. Marburg virus pseudotyped entry inhibition, cell reporter. AID 540276. 300,000 compounds, 1.8% hits. Potency, µM (highest dose often 37.8 µM), inactives show top-dose activity change, negative = inhibition, hits mostly inhibitors; calls by dose curve; tested in HEK293 cells; further: potency means the concentration at half of the fitted maximal effect; on the % scale 0 is the no-effect control and ±100 the full control effect
Cycloheximide cs – affects cycloheximide protein synthesis inhibition readout, counter-screen; cell reporter, cycloheximide protein synthesis inhibition counterscreen; max response, %; 300,000 compounds, 12% hits; AID 2314; in the data active means max response mostly above about 13%, no sharp cut-off; inactive means mostly below about 14%; further: read at 38.3 µM for the half of the compounds with a filed dose; 0% is about no effect
* = called active by the depositor; ? = inconclusive; nt = no result shown; [ ] = remark or other dose.

SMILES | Shiga inhibitor | Lassa entry inh | Marburg entry inh | Cycloheximide cs
O=C1CCCN2N=C(SCC(=O)Nc3cccc(Cl)c3)SC2=N1 | -5 | -23%[46.1 µM] | -27%[46.1 µM] | 2
COc1ccccc1N1Cc2ccc(OC)c(OC)c2C1=O | 20 | 14%[46.1 µM] | ? | 7
O=C(/C=C/c1ccc(O)c(O)c1)OCCc1ccccc1 | 80* | ? | ? | 64*
CCOC(=O)N1CCN(c2cc(N3CCOCC3)c(F)cc2[N+](=O)[O-])CC1 | 19 | 7.9µM* | -7% | -2
Cc1cc(C(=O)Cn2nnc3ccccc3c2=O)c(C)n1-c1c(C)n(C)n(-c2ccccc2)c1=O | -12 | -11% | 8% | -2
O=[N+]([O-])c1nn(-c2ccc3c(c2)OCCO3)n(O)c1=NCc1ccccc1Cl | 90* | -2% | -14% | 46*
CN(C)c1ccc(NC(=O)Oc2ccccc2)cc1 | 60* | -19% | 14% | 29*
CSc1ncccc1C(=O)OCC(=O)NC(C)C | -6 | 1%[46.1 µM] | 2%[46.1 µM] | -5
CCOc1ccc(CNc2ccc3c(c2)ncn3C(C)(C)C)cc1 | 40* | nt | nt | 24*
COc1cc(C)c(NC(=O)COc2ccc3c(c2)OCO3)cc1C | 49* | 2%[46.1 µM] | -6%[46.1 µM] | 20*
COc1cccc2c(=O)n(CC(=O)NC3CCCC3)ccc12 | 49 | nt | nt | 24*
Cc1ccc2nc(N(CCN3CCOCC3)C(=O)CCS(=O)(=O)c3ccccc3)sc2c1 | nt | -17% | ? | nt
CCCCOC(=O)Nc1cccc(C(C)=O)c1 | 72* | ? | 15% | 23*
C#CCSC1=C(C#N)C(c2cccs2)C(C(=O)OCC)=C(C)N1 (centres undefined) | 35 | 5% | 0% | 24*
CCCn1c(CNc2ccc(Br)cc2)nc2ccccc21 | 39 | nt | nt | 17*
COc1cccc(NC(=O)CSc2nc3ccsc3c(=O)n2-c2ccc(C(=O)O)cc2)c1 | 3 | nt | 2%[46.1 µM] | -2
CCOC(=O)c1cccc(NC(=O)/C=C/c2ccc3c(c2)OCO3)c1 | 45* | ? | ? | 31*
Cc1ccc2nc3c(cc(S(=O)(=O)c4ccccc4)c(=N)n3Cc3ccco3)c(=O)n2c1 | 39* | 2%[46.1 µM] | ? | 33*
O=C(N/N=C/c1cccnc1)c1ccc([N+](=O)[O-])cc1 | 19 | 8% | 17% | -2
Cc1cnc(NC(=O)c2ccncc2)s1 | 36* | 15% | 7% | 17*
Cc1ccc(SCc2ccc(C(=O)Nc3nccs3)o2)cc1 | 81* | ? | 3%[46.1 µM] | 38*
COc1cc(C=Nc2c(C)cc(C)cc2C)ccc1OC(C)=O | -12 | -21% | 1% | 2
CCOC(=O)COn1c(=O)c(-c2ccc(F)cc2)[n+]([O-])c2ccccc21 | -1 | nt | nt | -4
CC(=O)c1ccc(NC(=S)NC(C)c2ccc(Cl)cc2Cl)cc1 (centres undefined) | -4 | ? | -18% | -3
Cc1ccc(-c2nnc(SCc3ccccc3C#N)o2)cc1 | nt | 29%[46.1 µM] | ? | nt
SMILES | Shiga inhibitor | Lassa entry inh | Marburg entry inh | Cycloheximide cs
O=C1NC(=O)N(Cc2ccccc2)C(=O)/C1=C\N1CCCc2ccccc21 | 65 | 1% | 15% | 28*
Cc1cccc(NC(=S)NNC(=O)c2ccc3c(c2)OCO3)c1 | 49* | ? | ? | 116*
COc1ccc(-c2c(C)n([O-])c3c([n+]2=O)CCCC3)cc1OC | -2 | nt | nt | -1
Cc1ccc(S(=O)(=O)Nc2ccc3c(c2)OCCO3)cc1C | 92* | 0% | -16%[46.1 µM] | 63*
C[C@@H](N)C1CCC(C(=O)Nc2ccncc2)CC1 (some centres undefined) | nt | 16% | ? | nt
CCN(CC)CCCCN1c2ccccc2Sc2ccccc21 | -6 | ? | 11µM* | -6
Cc1cc2c(SCC(=O)Nc3cccc(O)c3)ncnc2s1 | nt | -12% | -11%[46.1 µM] | nt
Fc1ccccc1CSc1nnnn1-c1ccc2c(c1)OCO2 | 23 | -13% | 22% | 16*
CC(=O)Nc1ccc(OCC(O)Cn2nc(C)c(Br)c2C)cc1 (centres undefined) | -4 | 3% | 0% | -4
Cc1ccc2sc(NC(=O)C3CC3)nc2c1C | 63* | nt | nt | 36*
O=C(CSc1ccc(-c2nc3ccccc3[nH]2)cn1)Nc1ccc(S(=O)(=O)NC2CC2)cc1 | -3 | -2% | 21% | 11
COc1ccccc1OCc1cc(C(=O)NCc2ccc(N3CCCC3=O)cc2)no1 | 18 | nt | nt | 42*
Nc1ccc(-c2nnn(Cc3ccccc3F)n2)cc1 | 55* | -16% | 28% | 32*
COc1ccc(C(=O)NC(=S)NC(C)C)cc1Br | 65* | 1% | -5% | 23*
CC/C(=N\NC(=O)c1ccc(-c2ccccc2)cc1)C12CC3CC(CC(C3)C1)C2 | 26 | ? | -3% | 11
CCN(CC)S(=O)(=O)c1ccc(N2CCN(C)CC2)c(NC(=O)Nc2ccc(C)cc2)c1 | 2 | 28% | ? | 17*
CCOc1cc(C(=S)N2CCOCC2)cc(Br)c1OS(=O)(=O)c1ccccc1 | -5 | nt | nt | -2
O=C(O)c1ccc(-n2cc(C(=O)c3ccccc3O)cn2)cc1 | 30 | nt | nt | 29*
